According to paper PMC5540273 (PLoS ONE, 2017):

Assays:
Conditions in all cases: concentration: 1 μM, replicates: in singlicate; n = 1
DMPK2 = system: T1, DMPK2
T1 construct: gene CDC42BPG

DMPK = system: DMPK
DRAK1 = system: T2, DRAK1
T2 construct: gene STK17A

DRAK2 = system: T3, DRAK2
T3 construct: gene STK17B

DYRK1A = system: DYRK1A
DYRK1B = system: DYRK1B
DYRK2 = system: DYRK2
EGFR = system: EGFR
EIF2AK1 = system: EIF2AK1
EPHA1 = system: EPHA1
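Further: KINOMEscan kinase panel screen.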

SMILES | %Inh (DMPK2) | %Inh (DMPK) | %Inh (DRAK1) | %Inh (DRAK2) | %Inh (DYRK1A) | %Inh (DYRK1B) | %Inh (DYRK2) | %Inh (EGFR) | %Inh (EIF2AK1) | %Inh (EPHA1)
COc1ccc(Nc2nccc(N3CCC(NC(=O)c4cc5ccccc5s4)C3)n2)cc1 (centres unmarked) [GSK1379738] | 7% | 0% | 0% | 0% | 15% | 0% | 0% | 0% | 0% | 17%
CNc1cc(-c2ccc3c(N)n[nH]c3c2)nc(N)n1 [GSK2224810] | 10% | 0% | 95.3% | 77% | 64% | 43% | 90% | 17% | 0% | 9%
COc1ccc(Nc2nccc(NCCNC(=O)Nc3cc(C)ccc3C)n2)cc1 [GSK1379899] | 0% | 0% | 0% | 0% | 18% | 7% | 2% | 27% | 0% | 5%
COc1ccc2cc(-c3nc(-c4ccccc4C(C)C)[nH]c3-c3ccncc3)ccc2c1 [SB-660566] | 0% | 0% | 6% | 0% | 31% | 15% | 7% | 18% | 3% | 22%
COc1ccc(Nc2nccc(N3CCC(NC(=O)C(C)c4ccc(Cl)cc4)C3)n2)cc1 (centres unmarked) [GSK1379735] | 0% | 0% | 8% | 0% | 12% | 0% | 3% | 14% | 77% | 0%
Cc1ccc(NC(=O)Nc2ccc(Cl)cc2)cc1-c1ccc(C(=O)Nc2ccncc2)cc1 [GSK1398472] | 63% | 0% | 3% | 0% | 19% | 0% | 0% | 24% | 0% | 12%
COc1cccc(C2=C(Nc3cc(Cl)c(O)c(Cl)c3)C(=O)NC2=O)c1 [SB-390767] | 0% | 0% | 2% | 0% | 38% | 0% | 2% | 0% | 0% | 8%
Cc1cnc(N)c(/C=C/c2cncc(C(=O)NCCc3ccc(Cl)cc3Cl)c2)c1.Cl [GSK190937] | 3% | 0% | 18% | 0% | 8% | 15% | 4% | 0% | 0% | 0%
O=C(Nc1n[nH]c2nc(-c3cccs3)c(Br)cc12)C1CC1 [SB-735297] | 0% | 0% | 25% | 0% | 13% | 0% | 26% | 0% | 0% | 21%
CCc1ccc(-c2ccc3c(c2)-c2n[nH]cc2S(=O)(=O)N3C)cc1 | 0% | 0% | 0% | 0% | 0% | 11% | 0% | 0% | 0% | 11%
COc1cc2ncnc(Nc3cccc(Br)c3)c2cc1OC.Cl [GI230329] | 5% | 6% | 34% | 0% | 15% | 0% | 21% | – | 47% | 18%
CNc1nc(-c2ccc3c(N)n[nH]c3c2)cc(N2C[C@@H](C(=O)Nc3ccccc3)CC[C@H]2C)n1 [GSK2298859] | 13% | 0% | 97.6% | 80% | 15% | 0% | 10% | 31% | 0% | 14%
CS(=O)(=O)CCNCc1nc(-c2ccc3ncnc(Nc4ccc(OCc5ccccc5)c(Cl)c4)c3c2)cs1.Cl [GW582764] | 0% | 0% | 4% | 0% | 19% | 0% | 0% | – | 0% | 8%
CC(=O)c1c(C)c2cnc(Nc3ccc(N4CCNCC4)cn3)nc2n(C2CCCC2)c1=O | 96% | 15% | 8% | 5% | 0% | 0% | 0% | 4% | 0% | 24%
CSc1ccc(-c2nc3n(c2-c2ccncc2)CCC3)cc1 [SKF-105561] | 0% | 0% | 1% | 0% | 3% | 0% | 0% | 7% | 0% | 12%
CNc1nc(-c2ccc3c(N)n[nH]c3c2)cc(N2C[C@@H](C(=O)NC3CCCCC3)OC[C@H]2C)n1 [GSK2375584] | 11% | 0% | 39% | 2% | 7% | 0% | 0% | 24% | 0% | 14%
CCn1c(-c2c(N)noc2C)nc2cnccc21 [SB-737856] | 99.8% | 0% | 0% | 0% | 30% | 0% | 4% | 24% | 3% | 0%
Cc1ccc(NC(=O)Nc2ccc(Cl)c(C(F)(F)F)c2)cc1-c1ccc(C(=O)Nc2ccncc2)cc1 [GSK1398470] | 12% | 0% | 0% | 0% | 12% | 19% | 29% | 25% | 78% | 6%

SMILES | %Inh (DMPK2) | %Inh (DMPK) | %Inh (DRAK1) | %Inh (DRAK2) | %Inh (DYRK1A) | %Inh (DYRK1B) | %Inh (DYRK2) | %Inh (EGFR) | %Inh (EIF2AK1) | %Inh (EPHA1)
Cc1ccccc1-c1cc(-c2c[nH]nc2-c2ccccn2)ccn1 [GW680061] | 0% | 0% | 2% | 0% | 14% | 0% | 0% | 38% | 0% | 3%
COC(=O)C(NC(=O)NC1CCN(c2ccnc(Nc3ccc(F)cc3)n2)C1)c1ccccc1 (centres unmarked) [GSK1379712] | 1% | 0% | 2% | 0% | 0% | 17% | 13% | 23% | 0% | 10%
CN1c2ccc(-c3ccc(C(N)=O)cc3)cc2-c2[nH]ncc2S1(=O)=O | 0% | 0% | 52% | 15% | 34% | 24% | 0% | 0% | 0% | 8%
Cc1nccc(-c2c(-c3ccc(F)cc3)ncn2CCCN2CCOCC2)n1.Cl [SB-282975] | 9% | 22% | 14% | 22% | 17% | 34% | 0% | 17% | 14% | 24%
COC(=O)c1cccc(NC(=O)NC2CCN(c3ccnc(Nc4ccc(F)cc4)n3)C2)c1 (centres unmarked) [GSK1379725] | 0% | 0% | 0% | 0% | 18% | 0% | 0% | 0% | 0% | 8%
Cc1cccc2c(-c3ccncn3)c(-c3ccc(F)cc3)nn12 [GW515532] | 24% | 0% | 0% | 0% | 23% | 0% | 13% | 47% | 0% | 16%
Cn1cnc2c(N)ncnc21 [SKF-97623] | 0% | 0% | 8% | 0% | 0% | 36% | 0% | 13% | 0% | 0%
COc1ccc(CSc2nnc(-c3ccc4nccn4c3)o2)cc1C(F)(F)F | 2% | 41% | 31% | 0% | 41% | 41% | 0% | 4% | 7% | 0%
CS(=O)(=O)CCNCc1nc(-c2ccc3ncnc(Nc4ccc5c(cnn5Cc5ccccc5)c4)c3c2)cs1.Cl.Cl [GW569716] | 0% | 0% | 35% | 21% | 36% | 0% | 0% | – | 0% | 14%
COc1ccc(Nc2nccc(-c3ccc(NC(=O)c4cc5cc(F)ccc5[nH]4)cc3)n2)cc1 [GSK1229496] | 4% | 0% | 69% | 19% | 14% | 0% | 0% | 14% | 0% | 0%
COC(=O)C(Cc1ccccc1)NC(=O)NC1CCN(c2ccnc(Nc3ccc(F)cc3)n2)C1 (centres unmarked) [GSK1379714] | 0% | 0% | 0% | 0% | 10% | 10% | 0% | 31% | 0% | 7%
O=C(Nc1n[nH]c2nc(-c3ccco3)c(Br)cc12)C1CCN(Cc2ccccc2)C1.O=C(O)[C@H](O)[C@@H](O)C(=O)O (centres unmarked) [SB-742034] | 0% | 0% | 11% | 13% | 22% | 0% | 32% | 1% | 33% | 0%
Fc1ccc(-c2nc[nH]c2-c2ccncc2)cc1 [SB-217360] | 71% | 0% | 0% | 0% | 6% | 0% | 33% | 31% | 0% | 0%
Fc1ccc(-c2nn3cccc(F)c3c2-c2ccncc2)cc1 [GW475620] | 81% | 28% | 0% | 17% | 7% | 0% | 0% | 52% | 0% | 22%
O=C(Nc1n[nH]c2cc(-c3ccsc3)ccc12)C1CC1 [SB-732932] | 0% | 0% | 17% | 0% | 0% | 12% | 28% | 0% | 0% | 3%
CC(=O)c1c(C)c2cnc(Nc3ccn(C)n3)nc2n(C2CCCC2)c1=O | 1% | 0% | 0% | 0% | 13% | 0% | 0% | 5% | 0% | 4%
CC[C@@H]1CO[C@H](C(=O)Nc2ccccc2)CN1c1cc(-c2ccc3c(N)n[nH]c3c2)nc(NC)n1 [GSK2376236] | 5% | 0% | 95.3% | 68% | 1% | 0% | 12% | 71% | 0% | 3%
